Each structure is given as a SMILES string. Inconclusive results are not listed. Calls of active or inactive are those of the source. Rule for the calls: active = hit-call score of the fitted dose curve at least 0.9, where 1 is the maximum; inconclusive = response in the unintended direction; inactive = score below 0.9.

Chain of Estrogen receptor (Homo sapiens) + Estrogen receptor beta (Homo sapiens) (P03372 whole entry, looked up, the tested form may be a part): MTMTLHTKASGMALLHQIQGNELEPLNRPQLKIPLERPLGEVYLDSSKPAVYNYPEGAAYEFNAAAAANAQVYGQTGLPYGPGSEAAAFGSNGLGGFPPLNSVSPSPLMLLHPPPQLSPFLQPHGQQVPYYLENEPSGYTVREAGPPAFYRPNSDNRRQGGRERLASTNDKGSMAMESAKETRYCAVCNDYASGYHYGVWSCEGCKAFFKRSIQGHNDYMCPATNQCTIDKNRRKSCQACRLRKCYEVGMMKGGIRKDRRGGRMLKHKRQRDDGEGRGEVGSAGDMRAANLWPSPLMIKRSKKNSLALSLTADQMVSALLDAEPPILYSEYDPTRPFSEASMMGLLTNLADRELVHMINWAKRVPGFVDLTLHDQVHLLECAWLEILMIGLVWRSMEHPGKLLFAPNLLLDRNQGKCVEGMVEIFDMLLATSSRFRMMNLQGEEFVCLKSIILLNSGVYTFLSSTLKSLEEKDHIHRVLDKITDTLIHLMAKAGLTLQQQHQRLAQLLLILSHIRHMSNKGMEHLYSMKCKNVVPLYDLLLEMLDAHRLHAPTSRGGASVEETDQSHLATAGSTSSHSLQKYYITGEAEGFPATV
Chain of Estrogen receptor (Homo sapiens) + Estrogen receptor beta (Homo sapiens) (Q92731 whole entry, looked up, the tested form may be a part): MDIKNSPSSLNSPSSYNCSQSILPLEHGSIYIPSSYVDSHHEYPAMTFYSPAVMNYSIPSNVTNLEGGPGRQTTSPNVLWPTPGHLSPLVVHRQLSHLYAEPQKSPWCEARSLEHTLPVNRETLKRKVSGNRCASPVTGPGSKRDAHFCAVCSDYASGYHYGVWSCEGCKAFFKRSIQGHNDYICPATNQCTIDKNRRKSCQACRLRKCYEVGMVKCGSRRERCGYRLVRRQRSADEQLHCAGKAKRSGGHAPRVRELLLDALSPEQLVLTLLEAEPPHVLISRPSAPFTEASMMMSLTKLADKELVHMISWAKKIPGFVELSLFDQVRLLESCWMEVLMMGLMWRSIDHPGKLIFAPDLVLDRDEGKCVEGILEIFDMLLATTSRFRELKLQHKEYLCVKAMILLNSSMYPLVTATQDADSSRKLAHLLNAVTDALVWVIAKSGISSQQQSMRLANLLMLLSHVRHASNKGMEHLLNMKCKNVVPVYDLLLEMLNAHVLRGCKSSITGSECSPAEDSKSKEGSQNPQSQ

In the assay the target is Estrogen receptor (Homo sapiens) + Estrogen receptor beta (Homo sapiens) (UniProt P03372+Q92731). The assay is described as follows: OT_ER_ERaERb_1440: Odyssey Thera (OT) 24-hour HEK293T Protein-Complementation Assay for Estrogen Receptor-alpha/-beta Homodimer (AID 2283356).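 Note: hits raise reporter fluorescence and both agonists and antagonists give an increase.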 As to the method:
OT_ER_ERaERb_1440 is a cell-based assay that uses HEK293T, a human kidney cell line, with measurements taken at 24 hours after chemical dosing in a 384-well plate.OT_ER_ERaERb_1440 is one of one assay component(s) measured or calculated from the OT_ER_ERaERb_1440 assay. It is designed to make measurements of protein fragment complementation, a form of binding reporter, as detected with fluorescence intensity signals by Protein-fragment Complementation technology.Data from the assay component OT_ER_ERaERb_1440 was analyzed into 1 assay endpoint. This assay endpoint, OT_ER_ERaERb_1440, was analyzed in the positive analysis fitting direction relative to DMSO as the negative control and baseline of activity. Using a type of binding reporter, measures of receptor for gain-of-signal activity can be used to understand the binding at the pathway-level as they relate to the gene ESR1 and ESR2. Furthermore, this assay endpoint can be referred to as a primary readout, because the performed assay has only produced 1 assay endpoint. To generalize the intended target to other relatable targets, this assay endpoint is annotated to the nuclear receptor intended target family, where the subfamily is steroidal.
Protein-fragment complementation assay, or PCA, is a method for the identification and quantification of protein-protein interactions. In the PCA, the proteins of interest ("bait" and "prey") are each covalently linked to fragments of a third protein (e.g. DHFR, which acts as a "reporter"). Interaction between the bait and the prey proteins brings the fragments of the reporter protein in close proximity to allow them to form a functional reporter protein whose activity can be measured. The OT ER alpha / ER beta assay is a heterodimer PCA of the ligand binding domain (LBD) of ER alpha (amino acids 310-547) and human ER beta (amino acids 263-489) stably expressed in HEK293T cells. […] Fluorescent signal in the basal state of the assay is very low and is primarily punctuate and cytoplasmic. Modulation of this assay is quantified as an increase in mean fluorescence intensity in the nucleus (for agonists) or in the nucleus and cytoplasm (antagonists) relative to vehicle controls, and can be quantified on a high content imaging device or a laser scanning cytometer. The latter instrument is favored for this assay because of the rapid mode of data acquisition, the ability to acquire data from the entire cell population in a well (as opposed to a fraction of the well on the high content devices) and the larger dynamic range typically achieved with this instrument. To assess sensitivity of the ER alpha/ER beta LBD assay to ligand, cells were treated with the ER agonist 17- beta-estradiol (E2) in 10-point concentration- response format for 24 hours and monitored response on a laser scanning plate cytometer (Acumen eX3; TTP Lab Tech).
Take `Cc1cccc(O)c1C`: the outcome was inactive.

For the compound `CCCCC(CC)C(=O)OCCOCCOCCOC(=O)C(CC)CCCC` (stereo not given), the outcome was inactive.

`CC(C)CC(C)O` (stereo not given): the outcome was inactive.

For the compound `CCc1ccc(O)c(C(C)(C)C)c1`, the result was inactive.

Regarding `COc1cc2c(c(OC)c1OC)-c1ccc(OC)c(=O)cc1[C@@H](NC(C)=O)CC2`, the result was inactive.

Turning to `Cc1nccn1-c1ccc(Sc2cccc(C3(C(N)=O)CCOCC3)c2)cc1`, the AC50 (usually the concentration at which the activity in the assay is half-maximal) is 20.9 µM (active).

Regarding `CCn1nc(C)c2c1C(=O)NCC(c1ccc(O)cc1)=N2`, the result was inactive.

In the case of `OC[C@H]1O[C@@H]2O[C@H]3[C@H](O)[C@@H](O)[C@@H](O[C@H]4[C@H](O)[C@@H](O)[C@@H](O[C@H]5[C@H](O)[C@@H](O)[C@@H](O[C@H]6[C@H](O)[C@@H](O)[C@@H](O[C@H]7[C@H](O)[C@@H](O)[C@@H](O[C@H]1[C@H](O)[C@H]2O)O[C@@H]7CO)O[C@@H]6CO)O[C@@H]5CO)O[C@@H]4CO)O[C@@H]3CO`, the outcome was inactive.

Consider `C[C@@H](Oc1ccc(CNC(=O)c2cccnc2Oc2ccc3c(c2)OCO3)c(F)c1)C(=O)O`, for which the result was inactive.

Consider `Cc1nc(-c2ccccn2)ncc1C(=O)Nn1cc(C)c2cc(F)ccc21`, for which the result was inactive.

In the case of `CCCCCCCC/C=C\CCCCCCCC(=O)OC[C@@H](O)[C@H]1OC[C@H](O)[C@H]1O`, the result was inactive.

Turning to `c1ccc(C(O[C@@H]2CCCN(CCc3ccc4c(c3)OCO4)C2)c2ccccc2)cc1`, the concentration at half-maximal activity (AC50) is 62.5 µM (active).

As to `CCCCCCCCCC`, the result was inactive.

`CCCCN1C(=O)[C@@H]([C@H](O)C2CCCCC2)NC(=O)C12CCN(Cc1ccc(Oc3ccc(C(=O)O)cc3)cc1)CC2`: the outcome was inactive.

On to `COCc1nnc(-c2ccc[n+]([O-])c2)n1-c1c(Cl)c(Cl)cc2[nH]c(=O)c(=O)[nH]c12`, for which the outcome was inactive.

Take `CCCCCCCCCCCCCCCCOS(=O)(=O)O`: the outcome was inactive.

Consider `CCc1cccc(CC)c1N`, for which the result was inactive.

In the case of `Cn1cc[nH]c1=S`, the outcome was inactive.

For the compound `O=C(O)CO`, the result was inactive.

As for `OC(CCl)CCl`, the outcome was inactive.

As for `CC(C)CCCCCCOC(=O)C1CCCCC1C(=O)OCCCCCCC(C)C` (stereo not given), the outcome was inactive.

In the case of `O=S1(=O)CCCO1`, the result was inactive.

Take `C=CCc1cc(S(=O)(=O)c2ccc(O)c(CC=C)c2)ccc1O`: the outcome was inactive.

Regarding `Cc1ccc(S(=O)(=O)NC(=O)NN2CCCCCC2)cc1`, the outcome was inactive.

As to `OCC(CO)(CO)CO`, the outcome was inactive.

Consider `CCCCCCCCCCCCCCO`, for which the result was inactive.

On to `OC[C@H]1O[C@@](CO)(O[C@H]2O[C@H](CO)[C@@H](O)[C@H](O)[C@H]2O)[C@@H](O)[C@@H]1O`, for which the result was inactive.

Regarding `c1ccc2cc3ccccc3cc2c1`, the result was inactive.

For the compound `NNC(=O)c1ccncc1`, the result was inactive.

Turning to `CCCCCCCC1CCC(=O)O1` (stereo not given), the outcome was inactive.

As to `CNC(C)=O`, the result was inactive.

In the case of `OCCOCCOCCO`, the result was inactive.

For `NC(N)=O`, the result was inactive.

Turning to `NC(=O)N1c2ccccc2C=Cc2ccccc21`, the outcome was inactive.

Regarding `O=C(O)c1cccc(C[C@@H]2COc3ccc(OCc4nc5cc(F)ccc5s4)cc3[C@@H]2O)c1`, the result was inactive.

For the compound `CCCCCCOC(=O)CC(CC(=O)OCCCCCC)(OC(=O)CCC)C(=O)OCCCCCC`, the result was inactive.

Turning to `NC(=O)NN=Cc1ccc([N+](=O)[O-])o1`, the result was inactive.

As for `CCN(CC)C(=S)SSC(=S)N(CC)CC`, the concentration at half-maximal activity (AC50) is 12 µM (active).

Consider `O=C(NO)C1(NS(=O)(=O)c2ccc(Oc3ccc(F)cc3)cc2)CCOCC1`, for which the outcome was inactive.

On to `CCOc1ccc2[nH]cc(C(=O)NCc3ccccc3)c(=O)c2n1`, for which the result was inactive.

Values taken from PubChem BioAssay (EPA / NIEHS).
